According to PubChem BioAssay AID1845227 (National Center for Advancing Translational Sciences (NCATS), 2023):
Inconclusive results are not listed. Entries that show only a call come without a potency. Values without a mark were called inactive. Activity calls are given as the source filed them. The call rests on the fitted dose curve; in most records, active means well fitted inhibition curve with a large enough effect; inconclusive means small, poorly fitted or top-dose-only effect; inactive means no such curve, though single readings can be large or run the other way.

target: Luciferin 4-monooxygenase (Photinus pyralis) (UniProt P08659); test: Confirmatory firefly luciferase (FLuc) qHTS assay for identification of artifact compounds; details: purified FLuc enzyme, luminescence, 5 min; series mostly up to 38.9 µM
Summary of the method: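 Compounds were preincubated 15 min at room temperature with 10 uM D-luciferin and 10 uM ATP in Tris acetate pH 7.6. 10 nM Photinus pyralis luciferase was then added, and luminescence was read after 5 min.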

Row | SMILES | Potency | activity change, negative = inhibition
1 | CCC(=O)N1CCc2cc(CNC(=O)Nc3cc(OC)c(OC)c(OC)c3)ccc21 | inactive | 
2 | CO[C@H]1[C@@H](O)[C@H](N)[C@@H](O[C@H]2O[C@H]([C@H](C)N)CC[C@H]2N)[C@H](O)[C@@H]1N(C)C(=O)CN | inactive | 
3 | CCOC(=O)c1c(S(=O)(=O)NCC(=O)N2CCN(c3cc(C)ccc3C)CC2)c(C)n(C)c1C | inactive | 
4 | O=C(Nc1cc(-c2ccc(Cl)cc2)no1)c1ccc(F)cc1 | inactive | 
5 | COCCn1c(C)cc(O)c(C(c2ccc(OC)cc2)N2CCN(c3ccccc3)CC2)c1=O (centres undefined) | inactive | 
6 | CC(C)c1ccc(Cn2c(COc3ccccc3)nc3ccccc32)cc1 | inactive | 
7 | NCCCNCCCCNCCCNC(=O)CCc1ccc(O)cc1 |  | 2.14% [at 7.25 µM]
8 | O=C(NCCS(=O)(=O)N1CCN(c2ccc(F)cc2)CC1)C1CC(=O)N(c2ccc(F)cc2)C1 (centres undefined) | inactive | 
9 | CO[C@@H]1[C@@H](O[C@@H]2O[C@H](C)[C@@H](O[C@H]3C[C@@](C)(O)[C@@H](OC(=O)CC(C)C)[C@H](C)O3)[C@H](N(C)C)[C@H]2O)[C@@H](CC=O)C[C@@H](C)C(=O)/C=C/C2OC2C[C@@H](C)OC(=O)C[C@H]1OC(C)=O (some centres undefined) | inactive | 
10 | COc1ccc(C2Nc3ccccc3C(=O)N2CCCN(C)C)cc1COc1ccc(NC(C)=O)cc1 (centres undefined) | inactive | 
11 | CC(=O)Nc1sc2c(c1-c1ccc(Cl)cc1)CCNC2 | inactive | 
12 | O=c1cc(-c2ccc(O)c(O)c2)oc2cc(O[C@@H]3O[C@@H](CO)[C@@H](O)[C@@H](O)[C@H]3O)cc(O)c12 | inactive | 
13 | CCCc1cc(=O)[nH]c(Nc2cc(C)ccc2OC)n1 | inactive | 
14 | CCOc1ccc(OCC(=O)NCCS(=O)(=O)N2CCN(c3cccc(Cl)c3)CC2)cc1 | inactive | 
15 | O=C1CCc2cc([S+](=O)([O-])NC3CCOCC3)ccc2N1 | inactive | 
16 | Cc1cccc(CSc2nc3cc(C(=O)NC4CCCC4)ccc3c(=O)n2Cc2ccccc2)c1 | inactive | 
17 | COc1ccc(-c2c3c(=O)n(C)c(=O)n(C)c3c3n2-c2ccccc2NC3c2ccccc2OC)cc1 (centres undefined) | inactive | 

Row | SMILES | Potency | activity change, negative = inhibition
18 | O=C(Nc1ccc(F)cc1F)c1ccc(-n2cnnc2)cc1 | inactive | 
19 | Cc1cn2c(=O)cc(COC(=O)c3cccc(NC(=O)c4ccccc4C)c3)nc2s1 | inactive | 
20 | CN[C@@H]1[C@@H](O[C@H]2O[C@H](CO)[C@@H](N)[C@H](O)[C@H]2O)O[C@H]2C[C@@H](N)[C@@H](O[C@H]3[C@H](O)[C@@H](O)[C@H](N)C[C@@H]3N)O[C@@H]2[C@@H]1O | inactive | 
21 | O=C1Nc2ccccc2/C1=C\c1ccc(O)cc1 | inactive | 
22 | O=C(Cc1ccccc1)Nc1ccc2oc(-c3cccnc3)nc2c1 | inactive | 
23 | COc1ccc(NC(=O)c2ncoc2-c2ccco2)cc1Cl | inactive | 
24 | COc1ccc(-c2cc(C(=O)Nc3cc(C(F)(F)F)ccc3Cl)no2)cc1 | inactive | 
25 | Cc1ccc(CNS(=O)(=O)c2ccc(-c3cc(C(F)(F)F)on3)s2)cc1 | inactive | 
26 | CC(C)(C)OC(=O)N1CCN(c2ccc(NCc3ccc(-c4ccc(C#N)cc4)nc3)cc2)CC1 | inactive | 
27 | O=C1c2ccccc2C(=O)N1c1cccc2cnccc12 | inactive | 
28 | O=C(NCc1ccccc1)c1cnc2sc(N3CCCC3)nn2c1=O | inactive | 
29 | Cc1ccc(C)c(NC(=O)Cn2c(=O)n(-c3ccc(CC(=O)NCC4CCCO4)cc3)c(=O)c3ccccc32)c1 (centres undefined) | inactive | 
30 | C=C[C@](C)(O)CCC1C(=C)CC(O)C2C(C)(C)CCCC12C (some centres undefined) | inactive | 
31 | CC1OC(OCC2OC(Oc3cc(O)c4c(c3)OC(c3ccc(O)cc3)CC4=O)C(O)C(O)C2O)C(O)C(O)C1O (centres undefined) | inactive | 
32 | Nc1nc2nc(-c3ccc(Cl)cc3)cc(C(F)(F)F)n2n1 | inactive | 
33 | Cc1ccc(NC(=O)c2sc3ncn(Cc4cccc(F)c4)c(=O)c3c2C)c(Br)c1 | inactive | 
34 | CCCn1c(-c2cccc(Br)c2)nc2ccccc21 | inactive | 
